Assay results from PubChem BioAssay (NCI).
Where “and” joins values, the source holds several entries; their conditions need not be identical. Equal values may be shown once. The panel holds about 83,000 compounds, 20% with a hit somewhere; the sample as a whole holds those more often.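 Interpretation: 100, growth as untreated; towards 0, rising growth inhibition; 0, no net growth; 0 to -100, cell death. Compounds scoring below 10 were considered active.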 Calls of active or inactive are those of the source.

Each molecule was assayed on MDA-MB-468 breast (assay: NCI-60 one-dose screen, 48 h (100 = growth as untreated, 0 = no growth, -100 = all killed)). Conditions: 10 µM unless noted.

SMILES | growth
CCc1cccc(CC)c1N1C(=O)C=CC1=O | 34.7% (inactive)
COc1cccc(OC)c1OC(=O)c1ccccc1 | 105% (inactive)
CC[C@H](CC[C@@H](C)[C@H]1CC[C@H]2[C@@H]3CC[C@@H]4CC(=O)/C(=C\c5ccncc5)C[C@]4(C)[C@H]3CC[C@]12C)C(C)C | 105% (inactive)
O=C1C(=O)N(CCCCn2cc(CO)nn2)c2ccccc21 | 98.6% (inactive)
CC(C)(C)c1ccc(OP(=S)(N/N=C/c2ccccc2O)Oc2ccc(C(C)(C)C)cc2)cc1 | 35.4% (inactive)
CCCCCCCCCCCC[S+](C)CC(=O)[O-] (stereo not given) | -53.1% (active)
Nc1ccc(O)c(C(=O)O)c1 | 73.1% (inactive) and 9.23% (active) and 98.8% (inactive)
NS(=O)(=O)c1cccc(NC(=O)C(=O)C2C(=O)Nc3ccccc32)c1 (stereo not given) | 101% (inactive)
CN(CC(=O)N(Cc1ccc(C2CCCCC2)cc1)c1ccc(C(=O)O)cc1)S(=O)(=O)c1c(F)c(F)c(F)c(F)c1F | -86.6% (active)
Cc1cc(=O)cc(C)n1-c1ccccc1 | 100% (inactive)
N=C1/C(=C2\NC3C=CC=CC3S2)C(c2ccc(Cl)cc2)C2C(=O)N(c3ccccc3)C(=S)N12 (stereo not given) | 97.9% (inactive)
CN1/C(=C\C=C\C2=[N+](C)c3ccccc3C2(C)C)C(C)(C)c2ccccc21 | -40.4% (active)
CC[N+](CC)(CC(=O)Nc1c(C)cccc1C)Cc1ccccc1 | 63.8% (inactive)
CC(C)=NNC(N)=S | 10.6% (inactive)
Cn1ncc(CC(=O)O)c1-n1nnc2cc(Cl)ccc2c1=O | 89.5% (inactive)
O=S(=O)(O)c1cccc2cccnc12 | 100% (inactive)
CC(C)=CCc1c(O)c(CC=C(C)C)c2c(c1O)C(=O)C1=C[C@@H]3C[C@H]4C(C)(C)O[C@@](C/C=C(\C)C(=O)O)(C3=O)[C@@]14O2 | -45.1% (active)
c1ccc(-c2c(-c3ccccc3)[n+](Cc3ccc4ccccc4c3)c(-c3ccc(-c4nc5ccccc5s4)cc3)n2Cc2ccc3ccccc3c2)cc1 | -77.8% (active)
CCc1nc(N)nc(N)c1C#CC(C)c1ccc(-c2ccncc2)cc1Cl (stereo not given) | 5.88% (active)
Cn1ccc2c3c(ccc21)CC3=O | 106% (inactive)

SMILES | growth
CCOC(=O)c1cn2c3c(cc(C)cc3c1=O)C(=O)/C(=C/c1ccccc1)C2 | 84.6% (inactive)
CN(C)C(=O)c1cc2cnc(Nc3ccc(-c4csc5c(=O)cc(N6CCOCC6)oc45)cc3)nc2n1C1CCCC1 | -5.41% (active)
OCC1CCC(O)C(CO)N1 (stereo not given) | 104% (inactive)
CCCCOc1ccc(S(=O)(=O)N2CCN(c3nccc(N4CCOCC4)n3)CC2)cc1 | 6.94% (active)
COc1ccccc1C(=O)Nc1cccc(-c2cc(=O)c3c(OC)c(OC)c(OC)cc3o2)c1 | 39.2% (inactive)
Clc1nc2ccc(Br)cc2cc1-c1nc2ccccc2[nH]1 | 76.3% (inactive)
Cc1ccc2c(c1)ncn2-c1ncnc2c1CC(C)c1ccccc1N2C (stereo not given) | 38% (inactive)
C#Cc1ccc(-n2c(/C=C/c3cc(OC)c(OC)c(OC)c3)nc3ncccc3c2=O)cc1 | 3.92% (active)
O=c1oc2ccc(Cl)cc2c(=O)n1-c1cc(C(F)(F)F)cc(C(F)(F)F)c1 | -8.67% (active)
CC(C)(Sc1cc(C(C)(C)C)c(OC(=O)CCCC(=O)O)c(C(C)(C)C)c1)Sc1cc(C(C)(C)C)c(OC(=O)CCCC(=O)O)c(C(C)(C)C)c1 | 54.1% (inactive)
Cc1ccc(NC(=O)N[C@@H](Cc2cc(F)cc(F)c2)C(=O)NC2C(=O)N3C[C@H](O)C[C@H]3C(=O)N3CCCC[C@H]3C(=O)N[C@@H](CO)C(=O)N3C[C@H](C)C[C@H]3C(=O)O[C@H]2C)c(F)c1 (stereo not given in full) | -2.72% (active)
Nc1nc2c3ccncc3cc(-c3cccc(Cl)c3)c2c2cnccc12 | 36.6% (inactive)
Cc1ccccc1CNC(=O)C1CN(c2ccc(Cl)cc2)N(c2ccc(Cl)cc2)C1=O (stereo not given) | 83.2% (inactive)
COCCc1n(Cc2ccc3ccccc3c2)c2ccccc2[n+]1Cc1ccc2ccccc2c1 | -23.4% (active)
COc1cc(C)ccc1C(=O)c1ccc(C)cc1OC | -20.3% (active)
COc1ccc2sc(NC(=O)CCCCCCNC(=O)C(O)(O)C(F)(F)F)nc2c1 | -11.7% (active)
C#CCOc1cccc(/C(N)=N/C(N)=N/c2nc3ccccc3s2)c1 | 76.4% (inactive)
COc1cc2oc(-c3cccc(N)c3)cc(=O)c2c(OC)c1OC | 99.9% (inactive)
C=C(CBr)[C@@H]1CC[C@]2(C(=O)O)CC[C@]3(C)[C@H](CC[C@@H]4[C@@]5(C)CCC(=O)C(C)(C)[C@@H]5CC[C@]43C)[C@@H]12 | 40.3% (inactive)
COc1ccc(-c2cnnc3c(-c4cccc(C(F)(F)F)c4)cnn23)cc1 | 77.6% (inactive)
